Screening results (PubChem)
PfHsp90 set2 = growth inhibition of PfHsp90-expressing yeast, primary screen, antimalarial PfHsp90 inhibitor project, S. cerevisiae, BacTiter-Glo luminescence, single point, set 2; inhibition, % at 9.4 µM; BacTiter-Glo ATP, 48 h; yeast lacking PDR1 and PDR3 efflux regulators; hit rate 0.32% among 310,000;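 active means every replicate shows inhibition above about 80%, whatever the replicate mean, limit read from the data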;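 further: 0% = DMSO neutral controls and 100% = 20 µM radicicol positive controls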
tim10-1 inh = growth inhibitors of tim10-1 mutant yeast, primary screen, luminescence, uHTS; S. cerevisiae tim10-1 ts strain growth, BacTiter-Glo, 24 h; inhibition, % at 20 µM; hit rate 2.2% among 330,000;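 active means inhibition of at least 40%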;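 further: mutant grown at 25 °C; 0% = DMSO wells with yeast and 100% = wells holding no yeast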
tim23-1 inh = growth inhibitors of tim23-1 mutant yeast, primary screen, luminescence, uHTS; S. cerevisiae tim23-1 growth, BacTiter-Glo luminescence, 24 h; inhibition, % at 20 µM; hit rate 1.3% among 330,000; AID 463212, 2010;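 active means growth inhibition of the mutant yeast at or above 50%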;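 further: temperature-sensitive mutant grown at 25 °C; plate controls were DMSO-treated mutant yeast for no effect and medium wells lacking yeast for full effect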
V-ATPase pHluor = regulators of yeast V-ATPase proton pumping, primary screen, pHLuorin cytosolic pH fluorescence. AID 504577, 2011. S. cerevisiae. response, % at 10 µM. hit rate 0.37% among 350,000; in the data active means response mostly above about 7.3%, no sharp cut-off; inactive means mostly below about 5.4%; further: actives read high
TIM10 inh = growth inhibitors of isogenic TIM10 control yeast, primary screen, counter-screen for tim10-1 yeast inhibitor project, luminescence, uHTS | S. cerevisiae TIM10 strain growth, BacTiter-Glo luminescence, 24 h | inhibition, % at 10 µM | hit rate 1.4% among 330,000 | AID 463195, 2010;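 active means inhibition of 40% or more at the single tested concentration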;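 further: wild-type TIM10 isogenic control strain grown at permissive 25 °C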
SKKanGAS inh = S. pyogenes SKKanGAS growth inhibitors in kanamycin, primary screen, streptokinase expression inhibitor project, SKKanGAS strain, BacTiter-Glo luminescence; inhibition, % at 7.5 µM; hit rate 1.3% among 300,000; 6 h;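 active means mean replicate score, as percent of positive control median, at least 50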;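 further: strain carries kanamycin resistance gene driven by streptokinase promoter and grows in 40 µg/ml kanamycin; loss of luminescence reflects streptokinase promoter inhibition or plain growth inhibition; 0% = median of DMSO wells and 100% = positive control at its reference dose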
tim10-1 confirm = growth inhibitors of tim10-1 mutant yeast, confirmation, single concentration, luminescence, S. cerevisiae. hit rate 56% among 7,400. inhibition, % at 20 µM. shares compounds with tim10-1 inh. S. cerevisiae tim10-1 ts strain growth, BacTiter-Glo, 24 h. AID 463213, 2010;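 active means inhibition of yeast growth at or above a set limit in either of two repeat tests at 20 µM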;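 further: tim10-1 mutant grown at permissive 25 °C to find synthetic lethal compounds; 0% = DMSO yeast wells and 100% = medium wells without yeast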
tim10 confirm = growth inhibitors of wild-type TIM10 yeast, confirmation, counter-screen for tim10-1 synthetic lethality project, single concentration, luminescence, S. cerevisiae. shares compounds with TIM10 inh. S. cerevisiae tim10 strain growth, BacTiter-Glo luminescence, 24 h. inhibition, % at 10 µM. hit rate 63% among 4,600. AID 463215, 2010;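 active means inhibition of yeast growth at or above a set limit in either of two replicates at 10 µM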;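 further: this counterscreen used the strain with wild-type TIM10; 0% = yeast with DMSO and 100% = medium wells lacking yeast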
tim23-1 conf = tim23-1 mutant yeast growth inhibitors, confirmation, luminescence, single concentration; shares compounds with tim23-1 inh; S. cerevisiae tim23-1 growth, BacTiter-Glo luminescence, 24 h; inhibition, % at 20 µM; hit rate 83% among 4,400; AID 463218, 2010;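 active means inhibition above about 39% in either of two replicate wells at 20 µM, limit read from the data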;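 further: temperature-sensitive tim23-1 mutant grown at 25 °C; 0% = DMSO wells with yeast and 100% = medium wells without yeast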
* hit, by the source's call; ? = inconclusive; · = no result given. Most compounds without a hit are left out; they make up all but 4.6% or so of the library.

SMILES	PfHsp90 set2	tim10-1 inh	tim23-1 inh	V-ATPase pHluor	TIM10 inh	SKKanGAS inh	tim10-1 confirm	tim10 confirm	tim23-1 conf
CCCn1nc(NC(=O)CC)c2cc3cccc(C)c3nc21	12	17	24	-3	20	-4	·	·	·
O/N=C/c1cc(Br)ccc1OCc1ccc(F)cc1	-28	41*	59*	0	33	15	34*	·	31*
O=C(C[n+]1cc(Br)cc2ccccc21)c1ccc(Br)cc1	13	33	29	-2	26	-4	·	·	·
COc1ccccc1C(=O)O/N=C(\N)c1ccccc1Cl	8	41*	52*	2	35	-4	40*	·	32
CC(=O)NCCn1c(SCc2ccc(C)cc2C)nc2ccccc2c1=O	4	40*	56*	-1	34	6	27	·	33
O=C(OCc1nnc(-c2ccccc2)o1)c1ccc([N+](=O)[O-])s1	13	57*	56*	9	79*	·	68*	86*	73*
O=[N+]([O-])c1ccc(C(O)C(CO)NC(=S)Nc2ccccc2)cc1 (stereo not drawn)	-10	-10	6	1	2	21	·	·	·
CCN(CC)S(=O)(=O)c1ccc(N2CCN(CCOc3ccc(OC)cc3)CC2)nc1	1	4	19	1	11	-9	·	·	·
COc1ccc2c(c1)CC/C(=C/c1ccccn1)C2=O	8	55*	58*	·	56*	5	54*	60*	52*
CCOc1ccc(N=C2NC(=O)S/C2=C\c2ccc(Cl)cc2)cc1	-18	15	-3	1	-14	4	·	·	·
O=C(/C=C/c1ccnc2ccccc12)c1cccs1	85*	71*	67*	5	79*	-10	72*	83*	-29
COc1ccc(-c2cc(-c3cc(C)ccc3O)[nH]n2)cc1	-5	52*	69*	1	51*	?	45*	45*	-26
O=C(NCc1ccccc1)c1cccc(COc2ccccc2Cl)c1	-21	34	34	5	21	15	·	·	·
CCNc1nc(N)c(C(=C(C#N)C#N)c2ccccc2)s1	8	14	15	0	20	3	·	·	·
COc1ccc(/C=C(/C(=O)c2ccc(Cl)cc2Cl)n2cncn2)cc1	7	64*	76*	-2	77*	-5	70*	78*	49*
CC(C)(C)Nc1c([N+](=O)[O-])c(=O)sc2ccccc12	1	55*	71*	1	60*	0	53*	49*	69*
O=c1oc(-c2ccccc2Br)nc2ccccc12	9	49*	59*	-1	30	-1	40*	·	71*
O=S(=O)(c1cccc(F)c1)N1CCN(c2nc(-c3cccnc3)nc3ccccc23)CC1	-26	14	40	-1	34	·	·	·	·
COc1ccc(NC(=O)CSCC(=O)Nc2ccc(S(=O)(=O)N3CCOCC3)cc2)cc1	-3	9	6	-5	-1	·	·	·	·
O=C(NC(=S)Nc1cc(Cl)ccc1N1CCOCC1)c1ccccc1[N+](=O)[O-]	-29	51*	56*	-5	45*	-2	50*	47*	55*
CC(C)NC(=O)C(c1ccc(F)cc1)N(C(=O)CCC(=O)Nc1ccccn1)c1cccc(F)c1 (stereo not drawn)	4	-3	4	-4	13	0	·	·	·
COc1ccc(-c2csc(N3CCN(S(=O)(=O)c4ccc5c(c4)NC(=O)CO5)CC3)n2)cc1	-30	34	-10	-4	-48	8	·	·	·
C[C@@H]1C=CC(=O)O[C@@H]1c1ccc(Cl)cc1	·	45*	56*	·	43*	8	41*	41*	40*
O=[N+]([O-])c1cc(/C=N/O)ccc1Sc1ccccc1	-63	-15	-11	-1	-60	-2	·	·	·
Cc1ccc(NC(=O)Cc2nnc(SCC(=O)NC3CCCC3)n2C)c(C)c1	7	-13	1	4	9	-4	·	·	·
SMILES	PfHsp90 set2	tim10-1 inh	tim23-1 inh	V-ATPase pHluor	TIM10 inh	SKKanGAS inh	tim10-1 confirm	tim10 confirm	tim23-1 conf
COC(=O)Cc1c(C)[nH]n(-c2cc(Cl)cc(Cl)c2)c1=O	-2	45*	70*	4	30	22	37*	·	63*
C[C@H](NC(=O)c1nc[nH]c1C(=O)N[C@@H](C)c1ccccc1)C(=O)OC(C)(C)C	32	19	26	-3	25	-2	·	·	·
CC1CC(C)CN(C(=O)COC(=O)c2ccc([N+](=O)[O-])o2)C1 (stereo not drawn)	-34	21	22	-2	25	·	·	·	·
CN(Cc1ccccc1)C(=O)c1ccc(NC(=O)Cc2cccc(NC(=O)C3CCN(C(=O)C4CCCC4)CC3)c2)cc1	-14	7	13	-1	-3	·	·	·	·
Cc1cc(N)n2ncc(-c3cccc(Br)c3)c2n1	-11	46*	82*	-3	51*	·	50*	52*	40*
COc1cccc(NC(=O)COC(=O)/C=C/c2c(C)nn(-c3ccccc3)c2C)c1	-5	35	41	0	28	·	·	·	·
COc1cc(OC)cc(C(=O)O/N=C(\N)c2cccc(C)c2)c1	-20	53*	86*	-1	79*	18	40*	85*	83*
N/C(=N\OC(=O)c1cccc2ccccc12)c1cccc([N+](=O)[O-])c1	-5	33	22	3	6	-15	·	·	·
COC(=O)[C@H](Cc1ccccc1)NC(=O)Cn1ccc(NC(=O)OCc2ccccc2)nc1=O	4	8	14	2	-4	·	·	·	·
COc1ccccc1-[n+]1c(C)cc(/C=C2\Sc3ccccc3N2C)cc1C	-26	57*	70*	-1	75*	45	77*	60*	72*
Cc1cc(C)n(C(C[N+](=O)[O-])c2ccc(Cl)cc2)n1 (stereo not drawn)	7	42*	76*	9	77*	32	54*	68*	30
